Bioassay records as filed in PubChem.
LASV entry inh – qHTS for Inhibitors of binding or entry into cells for Lassa Virus; Lassa virus pseudotype entry inhibition, cell reporter; Potency, µM (doses to about 37.9 µM), inactives show top-dose activity change, negative = inhibition, actives largely listed as inhibitors; 300,000 tested, 1.2% active; AID 540256, 2011; calls by dose curve; tested in HEK293 cells; further: potency means the concentration at half of the fitted maximal effect; on the % scale 0 is the no-effect control and ±100 the full control effect; nearly all actives have a fitted effect of over 50% in size
Shiga inhibitor – A qHTS for Small Molecule Inhibitors of Shiga Toxin. inhibition, % at 38.7 µM. 290,000 tested, 9.2% active. Vero cells, Shiga toxin protein synthesis inhibition reporter; in the data active means inhibition mostly above about 28%, no sharp cut-off; inactive means mostly below about 43%; further: 0% is about no effect
Cycloheximide cs – Cycloheximide Counterscreen for Small Molecule Inhibitors of Shiga Toxin; AID 2314, 2010; cell reporter, cycloheximide protein synthesis inhibition counterscreen; 300,000 tested, 12% active; max response, %; in the data active means max response mostly above about 13%, no sharp cut-off; inactive means mostly below about 14%; further: read at 38.3 µM for the half of the compounds with a filed dose; 0% is about no effect
MARV entry inh – qHTS for inhibitors of binding or entry into cells for Marburg Virus | Marburg virus pseudotyped entry inhibition, cell reporter | Potency, µM (highest dose often 37.8 µM), for the others: at the highest dose activity change, negative = inhibition, most hits filed as inhibitors | 300,000 tested, 1.8% active; calls by dose curve; tested in HEK293 cells; further: potency means the concentration at half of the fitted maximal effect; on the % scale 0 is the no-effect control and ±100 the full control effect
The depositor's hits bear a star; ? = inconclusive; . = no result shown; + = active, no number; ! = a repeat was not active; [ ] = another dose, or the depositor's remark. A selection: hits, their analogues and other compounds. The true share with any hit is near 12%.

SMILES	LASV entry inh	Shiga inhibitor	Cycloheximide cs	MARV entry inh
O=C(COC(=O)c1ccccc1O)NC(=O)NCc1ccccc1	?	.	.	6.0%
CCOC(=O)N1CCc2c(sc3c2c(=O)n(Cc2ccccc2)c(=O)n3Cc2cccc(Cl)c2)C1	-19.1%[46.1 µM]	.	.	1.2%[46.1 µM]
O=C(Nc1ccc(-c2nc3ccccc3o2)cc1)c1ccc(N2C(=O)C3C4C=CC(C4)C3C2=O)cc1 (stereo not given)	14.6µM*	41.7*	22.1*	-37.6%
CCOc1ccccc1NC(=O)NC1(C(=O)NCc2cccnc2)CCCCC1	2.1%[46.1 µM]	-10.0	-7.7	13.3%[46.1 µM]
Cc1cccc(NC(=O)COc2ccc(Br)cc2)n1	?	71.9*	62.3*	9.5%
Cn1cc(CCC(=O)N2CCCC(CCC(=O)NCc3ccccc3F)C2)cn1 (stereo not given)	.	18.3	2.9	.
CCCc1cc(C(=O)Cc2nc3ccccc3s2)c(O)cc1O	9.9%	24.2	11.7	13.9%
CCc1ccc(NC(=O)Nc2cccc(OC)c2)cc1	-3.0%[46.1 µM]	105.2*	25.9*	?
CCOc1ccc(C(=O)Nc2nc(-c3ccc(Br)cc3)ns2)cc1	26.9%[46.1 µM]	.	.	-17.2%[46.1 µM]
Cn1c(=O)n(C)c2cc(N3CCOCC3)c(NS(=O)(=O)c3cccc(C#N)c3)cc21	-18.0%[46.1 µM]	.	.	.
CCCCC(=O)Nc1ccc2oc(-c3ccncc3)nc2c1	?	39.4*	13.1*	?
COc1ccc(N2CCN(C(c3cccc(OC)c3OC)c3nnnn3C3CCCC3)CC2)cc1 (stereo not given)	2.82µM*	-3.3	-2.0	?
O=C(N[C@@H](Cc1ccccc1)C(=O)NC1CCCCC1)c1ccco1	8.3%	22.6*	14.0	4.2%
Cc1c(C(=O)NCc2ccccn2)oc2ccccc12	19.5%	39.2*	31.7*	16.7%
Cc1ccc(C(=O)NCCOc2ccc(Cl)cc2)cc1	28.0%[46.1 µM]	51.1*	31.6*	?
COc1ccc(NC(=O)Cc2ccsc2)cc1S(=O)(=O)N1CCCCC1	?	.	.	-24.8%
Cc1onc(-c2ccccc2)c1C(=O)NCc1ccccc1F	-9.1%	-5.1	-3.5	3.3%[46.1 µM]
C=C(C)COc1ccc2c(C)c(CCC(=O)NC3CC3)c(=O)oc2c1	.	19.4	21.6*	.
Nc1cccc(-c2nc3ncccc3o2)c1	?	55.6*	31.0*	8.1%
O=C(CCc1nc2ccccc2s1)OCC(=O)N1CCN(C(=O)c2ccco2)CC1	3.8%	14.0	1.6	2.8%
COc1cc(C)ccc1Oc1ccc([N+](=O)[O-])cc1	?	.	.	-4.0%
CCN(CC)S(=O)(=O)c1ccc(C(=O)NCc2ccc(C)cc2)cc1	18.3µM*	-11.0	0.9	-25.7%[46.1 µM]
Cc1[nH]c(C)c(S(=O)(=O)Nc2ccc(OC(F)(F)F)cc2)c1C(=O)N1CCCCC1	.	-3.1	-12.0	.
O=C(Nc1cccc(S(=O)(=O)N2CCOCC2)c1)c1cnccn1	.	-12.8	-3.3	.
O=S(=O)(Nc1cccc(-c2ccc(N3CCCC3)nn2)c1)c1ccccc1C(F)(F)F	17.3%[46.1 µM]	.	.	.
SMILES	LASV entry inh	Shiga inhibitor	Cycloheximide cs	MARV entry inh
Cc1ccc(C(=O)COC(=O)c2cccs2)cc1	-16.6%	-2.2	10.8	?
Cc1ccc(Cl)cc1N1CCN(C(c2ccc(C#N)cc2)c2nnnn2C2CCCC2)CC1 (stereo not given)	-18.4%	-20.5	2.1	5.8µM*
COc1cccc(/C=N/NC(=S)Nc2cccnc2)c1	7.0%[46.1 µM]	48.8	11.6	?
Clc1ccc(CSc2nnc(-c3ccncc3)s2)cc1	-3.3%	-10.8	4.1	?
Cc1ccc2cc3cc(C(=O)N4CCCCC4C)oc3nc2c1 (stereo not given)	?	61.2*	20.8*	?
COc1ccc2[nH]c(C)c(CCNc3ccc(C(F)(F)F)cc3[N+](=O)[O-])c2c1	-2.2%	9.5	-0.4	2.51µM*
N#Cc1cccc(-c2cn(S(=O)(=O)c3ccc(Cl)cc3)nc2N)c1	-23.6%	-9.1	-2.7	-21.6%[46.1 µM]
O=C(NC(=S)NCCc1ccccc1)c1ccccc1	2.9%	44.7*	17.6*	?
COc1ccc(CC(=O)N/N=C(\C)CC(=O)Nc2ccc(N(C)C)cc2)cc1OC	-0.9%[46.1 µM]	-5.2	-2.6	?
CC1CCCN(C2(O)C(=O)Nc3c(C(F)(F)F)cccc32)C1 (stereo not given)	.	24.2	9.4*	.
Oc1csc(Cc2nc(-c3ccccc3F)cs2)n1	12.5%[46.1 µM]	78.1*	47.1*	?
CC(=O)O[C@]1(C(C)=O)CC[C@H]2[C@@H]3C=C(Cl)C4=CC(=O)CC[C@]4(C)[C@H]3CC[C@@]21C	-0.8%	23.6	3.4	-30.7%
CCOC(=O)N1CCN(CC(O)COc2cc(C)cc(C)c2)CC1 (stereo not given)	-26.8%[46.1 µM]	-11.2	-6.8	?
CCOc1ccc(N=CNc2ccc(OCC)cc2)cc1	5.6%[46.1 µM]	20.4	1.2	-21.8%[46.1 µM]
COC(=O)Cc1ccc(NC(=O)c2ccc(C(C)(C)C)cc2)cc1	6.51µM*	-5.6	1.5	?
CC(=O)c1ccc(NC(=O)c2cc3ccccc3o2)cc1	.	.	35.1*	.
COc1cccc(-c2nnc3n2N=C(c2ccc(OC)cc2OC)CS3)c1	.	-5.1	12.1	.
CCc1nc(N2CCCCC2C)c2oc3ccccc3c2n1 (stereo not given)	?	35.5	-3.5	18.3µM*
CCCCN(C)CCNC(=O)c1cn(C)c(=O)c2c1c1ccccc1n2C	-9.5%[46.1 µM]	5.7	-2.1	11.2µM*
COc1ccccc1Nc1nc(N)nc(CN2CCN(Cc3ccccc3)CC2)n1	2.4%	-10.5	0.4	?
CN(C)CCCNCC(=O)Nc1ccc(Cl)cc1C(=O)c1ccccc1	-19.2%[46.1 µM]	-13.4	14.3	11.2µM*
CC(=O)Nc1ccc(N/C=C/C(=O)c2ccc(C)o2)cc1	20.3%	70.6*	22.2*	?
C=Cc1c(C)c2cc3[nH]c(cc4nc(cc5nc(cc1[nH]2)C(C)=C5CCC(=O)O)C(CCC(=O)O)=C4C)c(C)c3C=C	?	.	.	7.94µM*!
O=C(COc1ccc(Cl)cc1)N1CCCCCCC1	-8.5%[46.1 µM]	6.9	12.5	?
CCC(=O)Nc1cccc(-c2nc3ccccc3c(=O)o2)c1	-0.2%	-22.1	-5.0	19.6%
SMILES	LASV entry inh	Shiga inhibitor	Cycloheximide cs	MARV entry inh
COc1ccc(OC)c(C(c2nnnn2C2CCCC2)N2CCN(c3ccccc3F)CC2)c1 (stereo not given)	?	-9.8	-3.5	10µM*
Cc1ccc(-c2nc3scc(CCNS(=O)(=O)c4c(C)noc4C)n3n2)cc1	-0.3%[46.1 µM]	.	.	.
CCOC(=O)c1c(-c2ccccc2Cl)cn2ccccc12	13µM*	18.8	8.0	?
COC(=O)CSc1nnc(-c2ccc(OC)cc2OC)o1	4.5%	-0.3	-0.9	10.2%
CC(=O)Nc1cccc(C(=O)N(Cc2ccccc2)Cc2ccccc2)c1	.	-6.1	-2.1	.
O=C(CC1Sc2ncnn2C1=O)Nc1ccccc1 (stereo not given)	50.9%[14.3 µM]	-7.8	17.5*	7.1%
C/C(=N/NC(=O)c1ccc(C)s1)c1ccncc1	.	60.4*	29.6*	.
CCCN1CCC(=O)N(CCSc2ccc(Br)cc2)CC1	.	56.0*	35.2*	.
O=C(N/N=C/c1cnc2ccccc2n1)c1cccc(F)c1	8.7%	+	27.1*	4.4%
COc1ccc2oc(-c3ccco3)cc(=O)c2c1	.	68.2*	49.8*	.
O=C(Nc1c(C(=O)N2CCN(c3ccccc3)CC2)oc2ccccc12)c1ccco1	3.7%[46.1 µM]	.	.	.
CCN(CC)S(=O)(=O)c1cc(NC(=O)CCc2c(C)noc2C)ccc1C	-15.0%[46.1 µM]	.	.	?
CCOC(=O)C1CCCN(S(=O)(=O)c2cc3c(cc2C)NC(=O)CO3)C1 (stereo not given)	15.6%[46.1 µM]	.	.	.
NC(N)=Nc1nc(CSCC/C(N)=N\S(N)(=O)=O)cs1	.	.	.	4.3%
NC(N)=N/N=C/c1ccc(Cl)c(Cl)c1	?	-14.0	0.7	?
Cc1ccccc1OCC(=O)O/N=C(\N)Cc1cccs1	-21.7%	-11.5	0.7	23.0%
